# Test results reported in PubChem BioAssay AID2314 (National Center for Advancing Translational Sciences (NCATS), 2010).
# Where “and” joins values, the source holds several entries; their conditions need not be identical. Equal entries are not always repeated. Among all 300,000 compounds or so, about 37,000 (12%) were called active. This excerpt belongs to a sample that is enriched for actives. Values without a mark were called inactive. No stated cut-off is given here; in the data, active means max response mostly above about 13% (no sharp cut-off); inactive means mostly below about 14%.
# Assay: Cycloheximide Counterscreen for Small Molecule Inhibitors of Shiga Toxin; further: read at 38.3 µM for the half of the compounds with a filed dose; 0% is about no effect
# Details: cell reporter, cycloheximide protein synthesis inhibition counterscreen; active compounds read high
row,SMILES,max response
1,Cc1ccc(C(=O)N/C(=C/c2cccs2)C(=O)N2CCCCC2)cc1,13.7%
2,Cc1ccc(C)c(NC(CC(=O)c2ccccc2)C(=O)OCC(=O)c2cccs2)c1 (stereo unspecified),-1.02%
3,CCOc1ccc2[nH]c(=O)c(CN(CCCO)S(=O)(=O)c3ccc(F)cc3)cc2c1,-6.67%
4,COc1ccc(OC)c(NC(=O)c2cccc(S(=O)(=O)N3CCN(C(C)=O)CC3)c2)c1,-2.4%
5,COc1ccccc1NC(=O)C1=C(C)Nc2nnnn2C1c1cccc(Br)c1 (stereo unspecified),-5.64%
6,COc1ccc(CCN(C)C(=O)C23CC4CC(CC(Cl)(C4)C2)C3)cc1OC,6.24%
7,NS(=O)(=O)c1ccc(CCNC(=O)Nc2ccc(Cl)cc2)cc1,11%
8,CCC1SC2=NCCN2C1(O)c1ccc(Cl)cc1 (stereo unspecified),-0.782%
9,O=S(=O)(Nc1ccc(Oc2ncccn2)c(Cl)c1)c1ccc(F)cc1,5.26%
10,CCC(C)[C@H]1COCCS(=O)(=O)N1Cc1ccc(C)cc1 (stereo partly specified),1.06%
11,Cc1ccc(Cl)cc1NC(=O)COC(=O)CC(C)(C)C,-0.256%
12,CCCOc1ccc(C2=CSC3=NCCN23)cc1Cl,1.92%
13,C=CCOc1ccccc1NC(=O)CN1C(=O)CNC1=O,0.268%
14,Cc1ccc(SCc2c(C(=O)N/N=C/C3CC=CCC3)nnn2-c2nonc2N)cc1 (stereo unspecified),-2.54%
15,CCOC(=O)c1ccccc1NS(=O)(=O)c1c(C)nc2sccn2c1=O,-3.59%
16,COc1ccc(NS(=O)(=O)c2cc(NC(=O)CC(=O)c3ccc([N+](=O)[O-])cc3)ccc2C)cc1,-3.18%
17,COc1ccc(NC(C(=O)Nc2cccc(C(C)=O)c2)c2ccccc2)cc1 (stereo unspecified),12.5% (active)
18,O=C(O)CN1c2cccc3cccc(c23)S1(=O)=O,8.16%
19,Cc1c(NC(=O)Nc2ccccc2)cccc1[N+](=O)[O-],-0.54%
20,O=C(NCCc1ccccc1)C(=O)NCC1OCCN1S(=O)(=O)c1cccs1 (stereo unspecified),8.94% (active)
21,O=c1c(-c2ccccc2)cnc2n1CCS2,-4.67%
22,CCOC(=O)Cn1c(=O)sc2cccc(Cl)c21,-1.55%
23,Cc1cccc(CNS(=O)(=O)c2ccc(-c3cnc(C4CC4)o3)cc2)c1,18.8%
24,O=C(CSc1nnc(-c2ccc(NS(=O)(=O)c3ccccc3)cc2)o1)NCC1CCCO1 (stereo unspecified),-1.17%

row,SMILES,max response
1,CCc1ccc(Oc2coc3cc(O)ccc3c2=O)cc1,31.5% (active)
2,O=C(CC1C(=O)NCCN1CC(c1ccccc1)c1ccccc1)NCC1CCOCC1 (stereo unspecified),-4.31%
3,COCCn1c(SCC(=O)c2[nH]c(C)c(C(C)=O)c2C)nc2ccccc2c1=O,-3.66%
4,Cc1ccc(N2C(=O)C3C4C=CC(CC4)C3C2=O)cc1Cl (stereo unspecified),0.718%
5,CC(=O)c1ccc2c(c1)c1ccccc1n2CC(C)C,3.09%
6,COc1ccc(NC(=O)c2ccc(C#CC(C)(C)O)cc2)cc1,29.4% (active)
7,CN1CC(c2ccccc2)C2(COc3ccccc3C2=O)C12C(=O)Nc1ccccc12 (stereo unspecified),-3.96%
8,COc1ccc(SCCN2CCN(CC(C)C)CCC2=O)cc1,4.3% and 7.92%
9,C/C(=N\NC(=O)c1cccc([N+](=O)[O-])c1)c1cccnc1,11.9%
10,CCOCCOC(=O)C(C)Oc1ccc(Oc2ncc(C(F)(F)F)cc2Cl)cc1 (stereo unspecified),0.288%
11,CS(=O)(=O)c1sc2nc(-c3ccccc3)cc(-c3ccccc3)c2c1N,-3.03%
12,CC(=O)c1c(Nc2ccccc2)sc(C(=O)c2ccccc2)c1C,0.579%
13,O=C(O)CCn1c(Cc2ccccc2)nc2ccccc21,-1.08%
14,COc1ccc(C(=O)COC(=O)c2ccc3ccccc3n2)cc1,20.4% (active)
15,COc1ccc(C(=O)O)cc1S(=O)(=O)NCc1cccnc1,1.18%
16,COc1ccc(CNC(=O)C2CC(c3ccc(C(F)(F)F)cc3)=NO2)cc1 (stereo unspecified),-0.982%
17,CN1CCN(C(=O)c2cnn(-c3ccccc3)c2NC(=O)c2ccc([N+](=O)[O-])cc2)CC1,-1.78%
18,C=CCc1cc(C)ccc1OCCCn1ccnc1,-0.408%
19,COc1ccc2oc(=O)cc(-c3cc4ccccc4o3)c2c1,4.74%
20,COc1ccc(-c2cc(C3CCN(c4ncccc4[N+](=O)[O-])CC3)[nH]n2)cc1,-2.37%
21,Cc1nn(C(C)C(=O)N2CCOCC2)c(=O)c2nn(-c3ccccc3)c(C)c12 (stereo unspecified),-8.4%
22,COc1cccc(NC(=O)Cn2cnc3sc(C)c(S(=O)(=O)N4CCN(C)CC4)c3c2=O)c1,-1.26%
23,CCCCOc1ccc(-c2ncc(C(=O)OCC)c(N)n2)cc1,42.2% (active)
24,Cc1cc(=O)[nH]c(N/N=C/c2ccc3c(c2)OCCO3)n1,38.7%

row,SMILES,max response
1,NS(=O)(=O)c1ccc(CNC(=O)c2ccc(Cl)cc2[N+](=O)[O-])cc1,-0.486%
2,O=C(c1cnn2ccccc12)N1CCc2ccccc21,66.5% (active)
3,Cc1cccc(NC(=O)c2ccc3nsnc3c2)c1C,10.4% (active)
4,O=C(NCCCN1CCCCCC1)c1ccc(N2CCCC2=O)cc1,-4.57%
5,CC1CN(c2nc(-c3ccccc3)nnc2-c2ccccc2)CC(C)O1 (stereo unspecified),-4.84%
6,COc1ccc(C(=O)COC(=O)CNC(=O)c2cccs2)cc1Br,-4.46%
7,O=C(Nc1ccc(F)cc1)C(=O)c1cn(CC(=O)N2CCOCC2)c2ccccc12,-0.871%
8,O=C(Nc1ccccc1)c1ccco1,18.8% (active)
9,CCCOc1ccc(-c2nc(N)n[nH]2)cc1,27.8% (active)
10,O=C(NC1CC1)C1=C[C@H](c2c[nH]c3ccccc23)C[C@H](OCc2ccc(CO)cc2)O1,16.2% (active)
11,CC(=O)c1ccc(N2CCN(C(=O)CCNC(=O)Cn3ccc4ccccc4c3=O)CC2)cc1,-4.48%
12,Cc1ccc(C(=O)N/N=C\c2cc(Br)c(Br)o2)cn1,3.37%
13,CCN(CC)S(=O)(=O)c1cc(C(=O)Nc2ccccn2)ccc1C,45.1% (active)
14,CCN(c1cccc(C)c1)S(=O)(=O)c1ccc(-c2coc(C)n2)cc1,-4.01%
15,CCOc1ccc2nc(N(CCCN(C)C)C(=O)c3ccc(C(=O)c4ccccc4)cc3)sc2c1,-2.35%
16,COc1ccccc1C(=O)NNC(=O)CCN1C(=O)/C(=C\c2ccccc2)SC1=S,-3.61%
17,Cc1nn(-c2ccccc2)c(CC(C)(C)C(=O)O)c1C(=O)O,-4%
18,Cc1ccc(Nc2nc(Cl)c(C=O)s2)cc1,46% (active)
19,CN(Cc1ccccc1)C(=O)c1cccc(C(=O)N(C)Cc2ccccc2)c1,-3.47%
20,COc1ccccc1CN1CC(C(=O)NCCc2cn[nH]c2)CCC1=O (stereo unspecified),12.3% (active)
21,Cc1cc(C(=O)N/N=C/c2ccc(N3CCOCC3)cc2)c(C)o1,26.5% (active)
22,COc1ccc(Nc2ncnc3sc(-c4ccccc4)cc23)c(OC)c1,7.7%
23,Cc1nc2cc3c(cc2s1)OCO3,-2.58%
24,Cc1cc(C)c(C#N)c(SCc2ccc3c(c2)OCO3)n1,-2.14%

row,SMILES,max response
1,C=CCOc1ccc(/C=C/C(=O)OCC(=O)NC2CCCCCC2)cc1,-2.39%
2,CCOc1cc2[nH]c(=S)n(Cc3ccc(C(=O)N4CCN(C)CC4)cc3)c(=O)c2cc1OCC,-1.74%
3,CC(C)Nc1ccc(-n2nc3ccccc3[n+]2[O-])cc1,25.2% (active)
4,CCOc1ccc(C2C3=C(CCCC3=O)N(CC(=O)O)C3=C2C(=O)CCC3)cc1,-3.14%
5,O=C(NCc1ccco1)c1nn2cccnc2c1Cl,7.86%
6,CCOC(=O)CNc1nc2ccccc2n2c(C)nnc12,7.6%
7,c1ccc(-c2cc3c(NCC4COc5ccccc5O4)ncnc3s2)cc1 (stereo unspecified),9.76%
8,Cn1c(COc2ccc(Cl)cc2)nc2ccccc2c1=O,31.5%
9,COc1ccc2cc1Oc1ccc(cc1)C[C@H]1c3cc(c(OC)cc3CCN1C)Oc1c(O)c(OC)cc3c1[C@H](C2)N(C)CC3,-1.4%
10,O=C(Nc1ccc2c(c1)CCC2)c1cccc(S(=O)(=O)Nc2ccccc2Cl)c1,8.91%
11,CC(NC(=O)c1ccccc1C(=O)O)c1ccc(-n2ccnc2)cc1 (stereo unspecified),-1.67%
12,CSc1ccccc1-c1nnc(-c2ccc(Cl)cc2)o1,29% (active)
13,CC(=O)N1CCN(CC(c2ccccc2)c2ccccc2)CC1,-2.13%
14,CCCCSc1nnc(-c2ccc(NC(=O)CC)cc2)n1C,-3.61%
15,COc1cccc(NC(=O)Nc2nnc(N3CCCCC3C)s2)c1 (stereo unspecified),43.6% (active)
16,Cc1cccc(S(=O)(=O)N2CN(CC3CCCO3)c3nc4ccccc4nc32)c1 (stereo unspecified),12.8%
17,CC1CCCCN1C(=O)CCS(=O)(=O)Cc1ccccc1 (stereo unspecified),-0.307%
18,Cc1cc(C)cc(NC(=O)NC2CCN(CC(=O)Nc3cccc(Cl)c3C)CC2)c1,-0.314%
19,NS(=O)(=O)c1ccc(CCNC(=O)c2ccc([N+](=O)[O-])cc2[N+](=O)[O-])cc1,-3.47%
20,CCOC(=O)c1ccc(NC(=O)CSc2ncccn2)cc1,26.6% (active)
21,Cc1cccc(C)c1OC(=O)CSc1nnc(-c2ccccc2)o1,-2.59%
22,C=C(C)COc1ccc(-c2ncncc2-c2ccc(OC)cc2)c(O)c1,13.2%
23,CCc1ccc(NC(=O)C(=O)N/N=C(\C)CC(=O)NCCOC)cc1,20.1%
24,C=CCn1c(SCC(N)=O)nnc1-c1cc2c(s1)CCC(CC)C2 (stereo unspecified),29.3% (active)
